Out of some 1,300 compounds screened, about 240 (18%) were called active. Not shown: some 8% with an inconclusive outcome. The rule behind the calls is not given here. Not all results are given here. Measured potencies and affinities stand elsewhere.
Experiment: toxicity to human hepatoma HepG2 cells – cell-based, cherry-picked samples, cytotoxicity control, dose response (AID 1159577);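 note: 0% = neutral control wells and -100% = positive control wells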
Conditions: HepG2 cytotoxicity counterscreen, plate reader; series mostly up to 19.5 µM; activity change, negative = cytotoxicity: at the top concentration

SMILES | activity change, negative = cytotoxicity
CCNC(=O)c1cc2c(c(-c3cccc(-c4ccccc4F)c3)n1)[C@@H](CCO)N(C(=O)CC1CC1)C2 | -8.91% (inactive)
C[C@H]1CN([C@@H](C)CO)C(=O)c2c(c3ccccc3n2C)-c2ccccc2CO[C@H]1CN(C)S(=O)(=O)c1ccc(Cl)cc1 | 10% (inactive)
C[C@@H](C(=O)N(C)C[C@@H]1OCc2ccccc2-c2c(n(C)c3ccccc23)C(=O)N([C@@H](C)CO)C[C@@H]1C)c1ccccc1 | 19.2% [at 21 µM] (inactive)
COc1cccc(S(=O)(=O)N(C)C[C@@H]2Oc3ncc(C#Cc4ccc(C(F)(F)F)cc4)cc3C(=O)N([C@H](C)CO)C[C@@H]2C)c1 | -19.5% (inactive)
C[C@H](CO)N1C[C@H](C)[C@@H](CN(C)S(=O)(=O)c2ccccc2)Oc2ccc(NC(=O)Cc3cn(C)c4ccccc34)cc2C1=O | -11.3% (inactive)
C[C@@H]1CN([C@H](C)CO)C(=O)c2cccc(NS(=O)(=O)c3ccccc3)c2O[C@H]1CN(C)Cc1ccc(Oc2ccccc2)cc1 | -10.7% (inactive)
COc1cccc(NC(=O)N(C)C[C@H]2Oc3ncc(/C=C/c4ccccc4)cc3C(=O)N([C@@H](C)CO)C[C@@H]2C)c1 | 10.3% (inactive)
COc1cccc(S(=O)(=O)N2CCC3(CC2)CN[C@@H](CO)c2[nH]c4cc(OC)ccc4c23)c1 | -8.67% (inactive)
COc1ccc(CN2C[C@H](C)[C@H](OC)CN(C)C(=O)c3cc(NC(=O)c4nc5ccccc5s4)ccc3OC[C@@H]2C)cc1 | 0.748% (inactive)
C[C@@H]1CN([C@H](C)CO)C(=O)c2cccc(NC(=O)c3nc4ccccc4s3)c2O[C@H]1CN(C)C(=O)NC1CCCCC1 | -13.7% (inactive)
C[C@@H]1CN([C@H](C)CO)C(=O)c2c(c3ccccc3n2C)-c2ccccc2CO[C@H]1CN(C)S(=O)(=O)c1ccsc1 | 14.1% (inactive)
CCC(=O)N1CC2(CCN(Cc3ccc(Cl)cc3)CC2)c2c(n(C)c3cc(OC)ccc23)[C@@H]1CO | -3.49% (inactive)
CCCNC(=O)N1CC2(CCN(C(=O)CN(C)C)CC2)c2c(n(C)c3cc(OC)ccc23)[C@H]1CO | 39.7% (inactive)
CC(C)(C)S(=O)N1Cc2cc(C(=O)N[C@@H]3CCN(Cc4ccccc4)C3)nc(-c3cccc(C#CCC4CCCC4)c3)c2[C@H]1CCO (some centres undefined) | 12.8% (inactive)
COc1ccc(C#Cc2ccc3c(c2)O[C@@H](CN(C)C(=O)Nc2cccc(OC)c2)[C@H](C)CN([C@@H](C)CO)S3(=O)=O)cc1 | -12.5% (inactive)
CO[C@@H]1CN(C)C(=O)c2cc(NC(=O)NC3CCCCC3)ccc2OC[C@@H](C)N(CCc2ccccc2)C[C@H]1C | -16.7% (inactive)
COc1ccc2c3c([nH]c2c1)[C@@H](CO)N(Cc1cccc(F)c1)CC31CCN(Cc2ccccn2)CC1 | -7.23% (inactive)
COc1ccc(C#Cc2ccc([C@@H]3[C@@H](CO)N4CCCCN(C(=O)Nc5ccccc5F)C[C@@H]34)cc2)cc1 | -18.9% (inactive)
COc1ccc(C#Cc2ccc([C@H]3[C@@H](CO)N4CCCCN(C(=O)Nc5ccccc5F)C[C@@H]34)cc2)cc1 | 5.75% (inactive)
N#C[C@@H]1[C@@H](c2ccccc2-c2ccccc2F)[C@H](CO)N1C(=O)C1CC1 | -3.25% (inactive)
COCc1cn([C@@H]2C[C@@H]3O[C@@H](CO)CC[C@@H]3O[C@@H]2CCc2ccc(-c3ccc(OC)cc3)cc2)nn1 | -6.04% (inactive)
O=C(Nc1cccc(F)c1)N[C@@H]1CC[C@@H](CCNS(=O)(=O)c2cccc(Cl)c2)O[C@@H]1CO | -6.73% (inactive)
COc1ccc(-c2ccc([C@H]3[C@H](C#N)N(C(=O)c4cccc(F)c4)[C@H]3CO)cc2)cc1 | -11.4% (inactive)

SMILES | activity change, negative = cytotoxicity
CCCNC(=O)N1[C@H](C#N)[C@H](c2ccc(-c3cccc(OC)c3)cc2)[C@@H]1CO | -27.5% [at 21 µM] (inactive)
CC(C)NC(=O)N1[C@H](C#N)[C@H](c2ccccc2-c2ccc(F)cc2)[C@@H]1CO | 2.4% [at 21 µM] (inactive)
CC(C)NC(=O)N1[C@H](C#N)[C@H](c2ccc(-c3ccc(F)cc3)cc2)[C@@H]1CO | -12.8% (inactive)
COc1ccc(-c2ccccc2[C@H]2[C@@H](C#N)N(C(=O)NC(C)C)[C@H]2CO)cc1 | 12.7% (inactive)
CC(C)NC(=O)N1[C@H](C#N)[C@H](c2ccc(C#CC3CCCC3)cc2)[C@@H]1CO | 9.72% (inactive)
C[C@H]1CN([C@@H](C)CO)C(=O)c2c(c3ccccc3n2C)-c2ccccc2CO[C@@H]1CN(C)S(=O)(=O)c1ccc(C(F)(F)F)cc1 | 0.653% [at 21 µM] (inactive)
C[C@H]1CN([C@@H](C)CO)C(=O)c2cc(NC(=O)Cc3cn(C)c4ccccc34)ccc2O[C@H]1CN(C)S(=O)(=O)c1ccccc1 | -22.9% [at 21 µM] (inactive)
CO[C@H]1CN(C)C(=O)c2cc(NC(=O)c3ccc(F)cc3)ccc2OC[C@H](C)N(C(=O)c2ccc(F)cc2)C[C@H]1C | 17.4% (inactive)
O=C(c1ccccn1)N1CC(=O)N2[C@H](CO)[C@@H](c3ccc(C#CCc4ccccc4)cc3)[C@@H]2C1 | -2.05% (inactive)
CCCNC(=O)c1cc2c(c(-c3cccc(-c4cc5ccccc5o4)c3)n1)[C@@H](CCO)N(C(=O)NC(C)C)C2 | 34.4% (inactive)
O=C(C1CCC1)N1C[C@@H]2N[C@H](C1)C2c1ccc(-c2ccccc2F)cc1 (some centres undefined) | -3.39% [at 21 µM] (inactive)
C/C=C/c1ccc([C@H]2[C@H](CO)N(S(=O)(=O)Cc3ccccc3)C23CN(C(=O)C2CCCC2)C3)cc1 | 11.3% (inactive)
N#Cc1ccc(-c2ccc(C3[C@@H]4CN(C(=O)C5CCC5)C[C@H]3N4)cc2)cc1 (some centres undefined) | 0.866% (inactive)
CCCNC(=O)N1CCC2(CC1)CN(Cc1cccc(F)c1)[C@@H](CO)c1[nH]c3cc(OC)ccc3c12 | 11.2% (inactive)
C[C@@H]1CN([C@@H](C)CO)C(=O)c2cccc(NC(=O)C3CC3)c2O[C@H]1CN(C)Cc1ccc(-c2ccccc2)cc1 | 2.06% [at 21 µM] (inactive)
C[C@H](CO)N1C[C@H](C)[C@H](CN(C)S(=O)(=O)c2ccccc2)Oc2ccc(NC(=O)Cc3cn(C)c4ccccc34)cc2C1=O | -16.1% [at 21 µM] (inactive)
C[C@H]1CN([C@@H](C)CO)S(=O)(=O)c2ccc(C#Cc3ccccc3F)cc2O[C@@H]1CN(C)C(=O)c1ccc2c(c1)OCO2 | -20.7% (inactive)
CO[C@H]1CN(C)C(=O)c2cc(NC(C)=O)ccc2OC[C@H](C)N(Cc2ccncc2)C[C@H]1C | 6.95% (inactive)
C[C@@H]1CN([C@@H](C)CO)C(=O)Cc2cc(NC(=O)NC3CCCCC3)ccc2O[C@H]1CN(C)C(=O)Nc1cccc2ccccc12 | -11.8% (inactive)
COc1ccc(C#Cc2ccc3c(c2)[C@H]2[C@H](CCN2Cc2nccs2)[C@H](CO)N3)cc1 | -15.7% (inactive)
COc1ccccc1-c1ccc2c(c1)[C@@H]1[C@@H](CCN1C(=O)C1CCCCC1)[C@@H](CO)N2 | -41.1% (inactive)
COc1ccc(C#Cc2ccc3c(c2)[C@H]2[C@H](CCN2Cc2ccncc2)[C@H](CO)N3)cc1 | -7.45% (inactive)
CCCC#Cc1ccc2c(c1)[C@H]1[C@H](CCN1Cc1ccccc1F)[C@@H](CO)N2 | -3.79% (inactive)

SMILES | activity change, negative = cytotoxicity
COc1ccccc1-c1ccc2c(c1)[C@H]1[C@H](CCN1C(=O)C1CCCC1)[C@@H](CO)N2 | -10.4% (inactive)
COc1ccc(C#Cc2ccc3c(c2)[C@H]2[C@H](CCN2Cc2ccncc2)[C@@H](CO)N3)cc1 | -6.57% [at 21 µM] (inactive)
OC[C@H]1CC[C@@H]2O[C@H](CCc3ccc(C#CCc4ccccc4)cc3)[C@H](n3cc(-c4ccccc4)nn3)C[C@@H]2O1 | -6.78% (inactive)
O=C(Cc1cccnc1)N1CC[C@H]2[C@H](CO)Nc3ccc(C#Cc4cccc(F)c4)cc3[C@H]21 | 15.6% (inactive)
COCC(=O)N1[C@H](CO)[C@@H](c2ccccc2)C12CN(Cc1cc(F)ccc1F)C2 | -4.29% (inactive)
COc1ccccc1-c1ccccc1[C@@H]1[C@@H](C#N)N(C(=O)C2CC2)[C@@H]1CO | -16.3% (inactive)
COc1ccc2c3c(n(C)c2c1)[C@@H](CO)N(CC1CCCCC1)CC31CCN(C(=O)CN(C)C)CC1 | -15.1% (inactive)
COc1ccc(C#Cc2ccc3c(c2)[C@H]2[C@H](CCN2C(=O)C2CCCC2)[C@@H](CO)N3)cc1 | 21.2% (inactive)
CCCNC(=O)N1[C@@H](C#N)[C@H](c2ccccc2-c2ccccc2F)[C@@H]1CO | -1.97% (inactive)
COc1ccc(NC(=O)N(C)C[C@@H]2Oc3cc(-c4ccc(C)cc4)ccc3S(=O)(=O)N([C@@H](C)CO)C[C@H]2C)cc1 | -3.09% (inactive)
COc1ccc2c3c(n(C)c2c1)[C@@H](CO)N(C(=O)Nc1ccc(F)cc1)CC31CN(C(=O)c2ccc3c(c2)OCO3)C1 | -22.8% (inactive)
COc1ccc2c3c([nH]c2c1)[C@@H](CO)N(Cc1cc(F)ccc1F)CC31CN(C(=O)CN(C)C)C1 | -4.77% (inactive)
CC(C)(C)[S@@](=O)N1Cc2cc(C(=O)NCCc3ccncc3)nc(-c3cccc(-c4ccccc4)c3)c2[C@H]1CCO | 12.2% (inactive)
COc1ccc2c3c(n(C)c2c1)[C@@H](CO)N(C(=O)C1CCCC1)CC31CN(C(=O)Nc2cccc(F)c2)C1 | 9.52% (inactive)
CCS(=O)(=O)N1[C@H](CO)[C@H](c2ccc(C#Cc3ccccc3F)cc2)[C@@H]1C#N | -1.99% (inactive)
N#C[C@H]1[C@@H](c2ccc(C#CC3CCCC3)cc2)[C@@H](CO)N1S(=O)(=O)Cc1ccccc1 | -18% (inactive)
COc1cccc(C#Cc2ccc([C@@H]3[C@@H](C#N)N(C(=O)c4ccccn4)[C@H]3CO)cc2)c1 | -15.3% (inactive)
N#C[C@H]1[C@H](c2ccc(C#CC3CCCCC3)cc2)[C@@H](CO)N1S(=O)(=O)c1ccccc1 | -13.8% [at 21 µM] (inactive)
CCCC#Cc1ccc([C@H]2[C@@H](CO)N(C(=O)C3CCCCC3)[C@H]2C#N)cc1 | -23.3% (inactive)
N#C[C@H]1[C@@H](c2ccc(C#CC3CC3)cc2)[C@H](CO)N1S(=O)(=O)c1ccccc1 | -16.2% (inactive)
COc1ccc(C#Cc2ccc3c(c2)[C@H]2[C@H](CCN2Cc2nccs2)[C@@H](CO)N3)cc1 | -4.98% [at 21 µM] (inactive)
CCCN1C[C@@H](C)[C@H](OC)CN(C)C(=O)c2ccc(NC(=O)c3ccc4c(c3)OCO4)cc2OC[C@H]1C | -8.36% [at 21 µM] (inactive)
CC(C)(O)C#Cc1cccc(-c2nc(C(=O)N[C@@H]3CCN(Cc4ccccc4)C3)cc3c2[C@H](CCO)N(S(=O)C(C)(C)C)C3)c1 (some centres undefined) | -3.36% (inactive)

— PubChem BioAssay AID1159577 (Broad Institute, 2015)
